Bioassay records deposited in PubChem BioAssay by University of Kansas High Throughput Screening Laboratory.
A selection: hits, their analogues and other compounds. The true share with any hit is near 3.6%.
Pf apPOL block: Pf-apPOL DNA polymerase inhibition; inhibition, % at 10 µM; Recombinant Pf-apPOL, molecular beacon fluorescence, 1.5 h; AID 1794808; 0.25% of 210,000 active
mHTT CaM bind: mHTT-calmodulin interaction abrogation; P42858; AlphaScreen His-mHTT/GST-CaM binding, luminescence; inhibition, % at 15 µM; 3.6% of 190,000 active
Target sequence (P42858 whole entry, looked up, change not shown): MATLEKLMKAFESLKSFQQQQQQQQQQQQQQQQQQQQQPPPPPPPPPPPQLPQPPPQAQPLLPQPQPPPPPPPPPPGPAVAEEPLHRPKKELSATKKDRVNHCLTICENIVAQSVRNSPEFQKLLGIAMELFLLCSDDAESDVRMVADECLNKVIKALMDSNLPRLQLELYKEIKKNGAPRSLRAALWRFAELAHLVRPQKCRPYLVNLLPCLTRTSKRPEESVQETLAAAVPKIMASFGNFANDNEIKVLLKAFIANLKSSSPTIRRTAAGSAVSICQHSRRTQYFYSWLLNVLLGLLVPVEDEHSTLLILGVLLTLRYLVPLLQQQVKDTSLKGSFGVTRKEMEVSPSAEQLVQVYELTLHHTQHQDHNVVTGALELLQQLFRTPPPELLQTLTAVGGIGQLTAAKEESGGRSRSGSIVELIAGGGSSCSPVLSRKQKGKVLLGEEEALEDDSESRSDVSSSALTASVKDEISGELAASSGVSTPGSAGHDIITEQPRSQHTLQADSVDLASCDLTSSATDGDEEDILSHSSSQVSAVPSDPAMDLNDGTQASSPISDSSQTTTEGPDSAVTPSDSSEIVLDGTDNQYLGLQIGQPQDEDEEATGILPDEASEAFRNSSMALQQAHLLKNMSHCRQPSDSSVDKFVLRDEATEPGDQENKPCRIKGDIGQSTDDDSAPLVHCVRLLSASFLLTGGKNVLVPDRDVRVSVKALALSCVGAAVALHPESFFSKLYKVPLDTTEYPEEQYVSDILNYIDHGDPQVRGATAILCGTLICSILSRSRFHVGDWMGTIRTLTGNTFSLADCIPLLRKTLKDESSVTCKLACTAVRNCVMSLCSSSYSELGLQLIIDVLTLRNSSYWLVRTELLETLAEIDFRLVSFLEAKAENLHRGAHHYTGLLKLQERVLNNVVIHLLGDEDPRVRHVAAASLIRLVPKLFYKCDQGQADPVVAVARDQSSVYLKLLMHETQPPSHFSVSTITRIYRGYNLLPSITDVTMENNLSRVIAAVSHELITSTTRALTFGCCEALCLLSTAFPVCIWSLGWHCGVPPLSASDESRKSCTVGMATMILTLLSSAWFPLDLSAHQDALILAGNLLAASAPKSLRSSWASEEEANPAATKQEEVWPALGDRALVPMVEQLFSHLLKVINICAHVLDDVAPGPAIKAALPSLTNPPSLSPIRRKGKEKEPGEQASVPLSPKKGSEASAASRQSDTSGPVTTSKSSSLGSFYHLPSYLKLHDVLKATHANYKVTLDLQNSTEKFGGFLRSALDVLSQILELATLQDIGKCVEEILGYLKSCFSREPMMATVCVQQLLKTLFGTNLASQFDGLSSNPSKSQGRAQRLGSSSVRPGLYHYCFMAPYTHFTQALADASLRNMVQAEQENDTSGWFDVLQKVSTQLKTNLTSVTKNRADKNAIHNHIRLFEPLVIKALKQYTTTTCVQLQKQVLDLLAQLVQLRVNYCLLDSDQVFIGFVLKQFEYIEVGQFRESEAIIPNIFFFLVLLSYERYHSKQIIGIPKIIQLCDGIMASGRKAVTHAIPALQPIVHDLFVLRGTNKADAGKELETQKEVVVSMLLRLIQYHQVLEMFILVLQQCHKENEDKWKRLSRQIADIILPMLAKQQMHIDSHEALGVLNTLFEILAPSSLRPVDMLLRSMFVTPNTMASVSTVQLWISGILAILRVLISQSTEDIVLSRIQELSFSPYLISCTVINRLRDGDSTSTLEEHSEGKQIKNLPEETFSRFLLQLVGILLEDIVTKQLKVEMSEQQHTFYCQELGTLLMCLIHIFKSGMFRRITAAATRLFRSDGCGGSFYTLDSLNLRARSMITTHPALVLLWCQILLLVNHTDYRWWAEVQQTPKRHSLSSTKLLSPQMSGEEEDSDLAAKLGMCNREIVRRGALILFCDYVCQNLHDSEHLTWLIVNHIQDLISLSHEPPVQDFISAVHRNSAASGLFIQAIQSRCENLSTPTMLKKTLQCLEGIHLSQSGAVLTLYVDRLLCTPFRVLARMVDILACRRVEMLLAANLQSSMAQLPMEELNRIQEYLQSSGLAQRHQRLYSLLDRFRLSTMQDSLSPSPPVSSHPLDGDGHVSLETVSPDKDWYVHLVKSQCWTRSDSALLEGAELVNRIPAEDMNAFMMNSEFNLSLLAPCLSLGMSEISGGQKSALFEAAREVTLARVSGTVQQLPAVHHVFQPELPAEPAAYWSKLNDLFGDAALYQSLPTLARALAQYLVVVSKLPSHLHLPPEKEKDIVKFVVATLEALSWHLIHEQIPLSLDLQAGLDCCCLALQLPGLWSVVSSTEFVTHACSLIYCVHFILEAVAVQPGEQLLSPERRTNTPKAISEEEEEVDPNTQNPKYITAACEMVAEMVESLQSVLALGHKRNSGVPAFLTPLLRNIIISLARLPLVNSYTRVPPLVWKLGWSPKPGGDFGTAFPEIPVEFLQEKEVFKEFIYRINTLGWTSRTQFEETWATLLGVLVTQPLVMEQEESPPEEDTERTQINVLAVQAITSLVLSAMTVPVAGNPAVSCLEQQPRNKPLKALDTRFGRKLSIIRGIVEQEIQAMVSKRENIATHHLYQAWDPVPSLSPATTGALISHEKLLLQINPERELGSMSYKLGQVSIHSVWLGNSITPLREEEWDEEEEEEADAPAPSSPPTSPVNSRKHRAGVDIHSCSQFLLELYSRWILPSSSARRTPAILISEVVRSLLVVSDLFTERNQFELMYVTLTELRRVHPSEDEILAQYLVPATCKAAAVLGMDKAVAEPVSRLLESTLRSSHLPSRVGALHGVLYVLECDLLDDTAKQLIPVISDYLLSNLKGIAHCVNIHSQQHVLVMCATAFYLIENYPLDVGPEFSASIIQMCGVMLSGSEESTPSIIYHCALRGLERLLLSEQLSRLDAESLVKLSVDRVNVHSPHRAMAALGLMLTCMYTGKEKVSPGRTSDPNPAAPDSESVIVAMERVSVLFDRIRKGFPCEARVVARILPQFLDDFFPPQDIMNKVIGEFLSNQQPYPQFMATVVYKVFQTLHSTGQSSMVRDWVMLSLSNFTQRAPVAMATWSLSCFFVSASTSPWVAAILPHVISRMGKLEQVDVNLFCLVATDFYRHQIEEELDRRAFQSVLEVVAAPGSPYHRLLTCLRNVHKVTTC
Each line names hits and unclear results; the compound was inactive in the other large screens. Cut-off read from the data, not from the text of the source: active = inhibition above about 50%; inactive = the rest.

COCOCCn1cc(CN2CCS(=O)(=O)N(Cc3ccc(-c4ccc(Cl)c(Cl)c4)cc3)C(C(C)C)C2=O)nn1 (stereo not drawn)	mHTT CaM bind 100
N#CC1=CN(c2ccc(F)cc2Br)c2cc(F)ccc2S1(=O)=O	none
CC(C)C1N=C(c2ccc3c(c2)OCO3)CC(c2cc(Br)ccc2O)N1 (stereo not drawn)	none
CCC(=O)NC(c1cccs1)c1cc([N+](=O)[O-])c2cccnc2c1O (stereo not drawn)	mHTT CaM bind 100
COc1ccc(CNC(=O)Cn2nc3c(c2NC(=O)Cc2cccs2)CSC3)cc1	mHTT CaM bind 66.3
N=C1NC(=O)/C(=C\c2ccc(-c3cccc(C(F)(F)F)c3)o2)S1	none
Cc1ccccc1NC(=O)CN1C(=O)C(c2ccc(F)cc2)=NC12CCCCCC2	none
O=c1c(-c2ccccc2)coc2c3c(ccc12)OCN(CCCO)C3	none
CCC(=O)Nc1cccc(-c2noc(C3CCCN(C(=O)COc4cccc(C)c4)C3)n2)c1 (stereo not drawn)	mHTT CaM bind 79
Cc1ccc(C(=O)N2CCC(c3ccccc3)C2)cc1 (stereo not drawn)	none
CCOc1ccc(/C=C2\C(=O)Nc3ccc(Br)cc32)cc1	none
Cn1nc([N+](=O)[O-])nc1Sc1nc2ccccc2n1C	none
CC(=O)Nc1nonc1N1C(=N)S/C(=C\c2ccc(-c3ccc(F)c(Cl)c3)o2)C1=O	none
O=C1C(Nc2cccc(C(F)(F)F)c2)=C(N2CCOCC2)C(=O)c2ccccc21	mHTT CaM bind 66
CC(=O)N1c2ccccc2NC2=C(C(=O)CC(c3ccc(Cl)c(Cl)c3)C2)C1c1cccnc1 (stereo not drawn)	mHTT CaM bind 83.0
CN1CCN(Cc2c(C(=O)NN)nnn2-c2nonc2N)CC1	none (no result: Pf apPOL block)
Cc1ccc2[nH]cc(CCN3CC(C(=O)Nc4ccc(C)c(Cl)c4)CC3=O)c2c1 (stereo not drawn)	mHTT CaM bind 86
Cc1ccc(S(=O)(=O)NCC(c2ccco2)N2CCN(c3ccccc3)CC2)cc1 (stereo not drawn)	none
Cc1nn(C(=O)C2CCCN2S(=O)(=O)c2ccccc2)c(C)c1Sc1ccc(Cl)cc1 (stereo not drawn)	none
COc1ccc(NC(=O)c2ccc3nc(-c4ccccc4)cn3c2)c(OC)c1	none
COc1ccc(C=CC(=O)Oc2cc(C)[nH]c(=O)c2[N+](=O)[O-])cc1OC	mHTT CaM bind 91
Cc1ccc2nc(NC(=O)CSc3ccc(-c4ccco4)nn3)sc2c1	Pf apPOL block 74.0, mHTT CaM bind 84.6
CC(C)CN1CCn2cc(C(=O)N3CCN(c4ccccc4)CC3)nc2C1	mHTT CaM bind 58
Cc1ccc(-c2[nH]ncc2CN2CCCC2c2c(C)noc2C)cc1 (stereo not drawn)	none
CCn1c(CCNC(=O)c2cccc(N(C)C)c2)nc2c(C)cccc2c1=O	mHTT CaM bind 59
CC1CN(C(=O)c2ccc(Br)cc2)CC(C)O1 (stereo not drawn)	none
Cc1ccc(N(C)C(=O)C2CCCN(c3ncnc4c3nc3n4CCCCC3)C2)cc1C (stereo not drawn)	none
Nc1ccc(-c2nc3ccc(N)cc3[nH]2)cc1	none
COc1cccc(C(=O)Nc2nnc3ccccn23)c1	mHTT CaM bind 71
NCCNC(=O)c1c(O)c2cccc3c2n(c1=O)CC3	none
O=C(Nc1ccc(O)c(-c2nc3ccccc3s2)c1)c1ccc([N+](=O)[O-])cc1	none
CCN(C)C(=O)c1cc(-c2cccc(C)c2)on1	none
Cc1ccc2nc(NC(=O)CSc3ccc(NC(=O)C4CC4)nn3)sc2c1	none
COc1ccc(C2CC(C(F)(F)F)n3ncc(C(=O)Nc4ccccc4C)c3N2)cc1OC (stereo not drawn)	none
CCOC(=O)c1ccc(NC(=O)c2nc(C)n(C3CCN(C(C)=O)CC3)c2C)cc1	none
COc1cc(OC)c2ccc(=O)oc2c1C(CC(=O)N1CCCC1)c1ccc2c(c1)OCO2 (stereo not drawn)	none
COc1ccc(N2C(=O)CCC(C(=O)Nc3cc(OC)ccc3OC)C2c2ccc(F)cc2)cc1 (stereo not drawn)	none
CCOC(=O)Cc1ccc(NC(=O)N2CCc3cn(CC)c4cccc(c34)C2)cc1	none
O=C(Nc1c2c(nn1-c1cccc(Cl)c1)CSC2)c1ccco1	mHTT CaM bind 67
Cc1cc(O)c2c(c1)OC(=Cc1ccccc1)C2=O	mHTT CaM bind 53.0
COc1cccc2cc(C(=O)Nc3nccs3)c(=Nc3cccc(Cl)c3)oc12	none
O=C1NC(=Nc2cccc(Cl)c2Cl)S/C1=C\c1ccc(O)c(O)c1	mHTT CaM bind 83.0
Cc1ccc(-c2csc(Nc3ccc(F)cc3)n2)cc1	none
O=C(Cc1cccs1)N1CCCC(c2ccnc(Nc3ccc(F)cc3)n2)C1 (stereo not drawn)	mHTT CaM bind 53
O=C(c1cc(F)ccc1Cl)N1CCc2c(nc3cc(-c4ccccc4)[nH]n3c2=O)C1	mHTT CaM bind 71
O=C(NCCCN1CCCC1)C1CCN(c2nccnc2Sc2ccccc2)CC1	none
Cn1nc(COCc2ccccc2F)c2c1CCN(C(=O)Nc1cccc(F)c1)C2	none
Cc1cccc(C(C)C)c1NC(=O)COc1ccc(Cl)cc1Cl	none
O=C(NCc1ccccn1)c1cnn2c(-c3ccccc3)ccnc12	none
O=c1c2cc(F)ccc2ncn1C1CCN(S(=O)(=O)c2ccccc2F)CC1	none
CCN1CCc2c(sc(NC(=O)Nc3ccc(Cl)c(Cl)c3)c2C(N)=O)C1	mHTT CaM bind 85
COc1cc([N+](=O)[O-])ccc1-c1ccc(/C=C2/C(=O)N(c3cccc(Cl)c3)N=C2C)o1	none
Cc1cc(C)c(O)c(N=Cc2cc(Cl)cc([N+](=O)[O-])c2O)c1	none
Cc1cc(C)c(S(=O)(=O)Nc2ccc3oc(=O)sc3c2)cc1C	none
Cc1ccc2c(c1)C(S(=O)(=O)c1ccccc1)c1ccccc1O2 (stereo not drawn)	none
O=C(NC1CCCCC1)c1ccc(-c2csc(C3CC3)n2)cc1	none
Cc1ccc(O)c(N=C2C(=O)Nc3ccccc32)c1	mHTT CaM bind 56.0
N#CC1=C(N)Oc2cc(O)ccc2C1c1ccccc1Br (stereo not drawn)	none
O=C(Cc1ccccc1F)N1CCCn2nc(-c3ccc(Cl)cc3)cc2C1	none
Cc1ccc(OCC(=O)Nc2ccc(Br)cc2C)cc1C	none
COc1ccccc1CC(=O)N1CCCn2nc(-c3cccc(C)c3)cc2C1	none
C/C=C/COc1nc2c(c(=O)n(C)c(=O)n2C)n1C	none
CCCc1nnc(NC(=O)CSc2ncc(-c3ccccc3)nn2)s1	none
Cc1ccc(C)c(S(=O)(=O)n2nnc3cc(Cl)ccc32)c1	none
Clc1ccccc1CN1CCc2c([nH]c3ccccc23)C1	mHTT CaM bind 95
CCOc1cccc(/C=C2\C(=O)Nc3ccc(Br)cc32)c1O	mHTT CaM bind 58
Cc1cc(O)c2c(c1)OC(=Cc1ccc(F)cc1)C2=O	none
CC(=O)N1CCC(n2c(C)nc(C(=O)Nc3ccc(Oc4ccccc4)cc3)c2C)CC1	mHTT CaM bind 51.6
COCCc1noc(COC2CCCN(S(=O)(=O)C(C)C)C2)n1 (stereo not drawn)	none
COc1cc(C(=O)n2c(C)nc3ccccc32)cc(OC)c1OC	mHTT CaM bind 89.2
CCC1=NN(C(=O)Cc2ccc(OC)cc2)C(O)(C(F)(F)F)C1 (stereo not drawn)	none
Cc1ccc(S(=O)(=O)N2CCC(=O)N([C@H](COCc3ccc(C(F)(F)F)cc3)Cc3ccccc3)CC2)cc1	none
CCc1ccccc1N1C=C(C#N)S(=O)(=O)c2ccc(Cl)cc21	none
COc1ccc(-c2ccc(CN3C(C(C)C)C(=O)N(Cc4cn(CCC5OCCO5)nn4)CCS3(=O)=O)cc2)cc1OC (stereo not drawn)	none
